Shown are actives, neighbours in structure and some others; about 2.8% of the full set was active somewhere.
pPAFAH inh: pPAFAH (human) enzyme inhibition; Q13093; recombinant pPAFAH, FP-rhodamine probe fluorescence polarization; inhibition, % at 3.39 µM; 330,000 compounds, 1.5% hits;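 active means inhibition above the mean inhibition across the screen plus 3 SD, cut at about 25% in these data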;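 further: inhibitors block binding of the rhodamine activity-based probe so polarization drops; 0% = enzyme with DMSO and 100% = wells lacking pPAFAH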
PAFAH2 FP inh: PAFAH2 (human) inhibition | Q99487 | recombinant PAFAH2, FP-rhodamine activity probe, fluorescence polarization | inhibition, % at 3.39 µM | 340,000 compounds, 0.99% hits | AID 492956;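 active means inhibition above the mean over all tested compounds plus 3 SD, cut at about 30% in these data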;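 further: inhibitors block probe labeling of enzyme so polarization drops; 0% = enzyme with DMSO and 100% = wells lacking PAFAH2 protein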
PAFAH1B2 FP inh: PAFAH1B2 (human) inhibition; P68402; recombinant PAFAH1B2, FP-rhodamine activity probe, fluorescence polarization; inhibition, % at 3.39 µM; 340,000 compounds, 1.2% hits; AID 492953;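 active means inhibition above the mean of all tested compounds plus 3 SD, cut at about 24% in these data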;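 further: 0% = enzyme with DMSO and 100% = wells lacking PAFAH1B2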
Target sequence (P68402 whole entry, looked up): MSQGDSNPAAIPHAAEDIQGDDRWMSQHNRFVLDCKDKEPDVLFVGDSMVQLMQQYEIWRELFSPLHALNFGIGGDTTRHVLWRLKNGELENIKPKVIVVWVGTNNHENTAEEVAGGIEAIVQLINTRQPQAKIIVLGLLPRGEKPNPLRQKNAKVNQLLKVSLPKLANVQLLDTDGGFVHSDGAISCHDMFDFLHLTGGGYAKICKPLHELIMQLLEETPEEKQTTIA
PAFAH1B3 inh: inhibitors of human PAFAH1B3. Q15102. recombinant PAFAH1B3, FP-rhodamine probe, fluorescence polarization. inhibition, % at 3.39 µM. 340,000 compounds, 0.28% hits;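 active means inhibition above the screen-wide average of all tested compounds plus 3 SD, cut at about 25% in these data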;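 further: 0% = enzyme with DMSO only and 100% = wells lacking PAFAH1B3 protein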
Target sequence (Q15102 whole entry, looked up): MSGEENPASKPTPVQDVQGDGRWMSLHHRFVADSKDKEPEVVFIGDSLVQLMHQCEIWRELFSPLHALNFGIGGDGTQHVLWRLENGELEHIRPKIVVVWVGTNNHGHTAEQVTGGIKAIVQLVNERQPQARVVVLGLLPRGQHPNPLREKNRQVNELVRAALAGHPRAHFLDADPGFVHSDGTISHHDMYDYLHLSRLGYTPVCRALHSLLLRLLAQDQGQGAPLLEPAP
HTRA1 inh: inhibitors of human serine peptidase HTRA1 | Q92743 | recombinant HTRA1, FP-rhodamine activity-based probe, fluorescence polarization | inhibition, % at 5.96 µM | 340,000 compounds, 0.5% hits | AID 504803; in the data active means inhibition above about 36%;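 further: 0% = enzyme with DMSO and 100% = wells lacking enzyme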
DAGLB inh: blocks human DAGLB lipase activity; inhibition, % at 5.17 µM; HEK293T DAGLB membrane lysate, EnzChek fluorogenic substrate; Q8NCG7; AID 504411; 340,000 compounds, 0.059% hits; in the data active means inhibition above about 34%;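 further: 0% = enzyme with vehicle and 100% = wells lacking enzyme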
pPAFAH confirm: pPAFAH (human) inhibition, confirmed | recombinant pPAFAH, FP-Rh probe fluorescence polarization | inhibition, % at 3.39 µM | AID 463230 | 2,300 compounds, 72% hits | shares compounds with pPAFAH inh;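 active means mean inhibition of the triplicate above the hit cutoff set for the earlier primary screen, cut at about 25% in these data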;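 further: 0% = enzyme with DMSO and 100% = wells lacking pPAFAH enzyme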
* = called active by the depositor.

Results for c1ccc(Nc2nc3ccccc3[nH]2)nc1 ?
pPAFAH inh: 36*; PAFAH2 FP inh: 4; PAFAH1B2 FP inh: 3; PAFAH1B3 inh: 6; HTRA1 inh: 6; DAGLB inh: 0; pPAFAH confirm: -2

What do the screens show for `Cc1ccc(CNC(=O)CCCc2cn(C)c3ccccc23)cc1`?
pPAFAH inh: 3; PAFAH2 FP inh: -1; PAFAH1B2 FP inh: -7; PAFAH1B3 inh: 9; HTRA1 inh: -14; DAGLB inh: -14

Results for Cc1ccc(CNC(=O)c2ccc3c(=O)[nH]c4c(C(=O)NCC5CCCO5)sc(=S)n4c3c2)cc1 (stereo not given) ?
pPAFAH inh: 38*; PAFAH2 FP inh: 31*; PAFAH1B2 FP inh: 30*; PAFAH1B3 inh: 34*; HTRA1 inh: 10; DAGLB inh: 7; pPAFAH confirm: 75*

How did O=C1c2ccc(-c3ccc(F)cc3OCc3ccccc3)cc2S(=O)(=O)c2cccc(C(=O)N3CCN(c4ncc(Cl)cc4Cl)CC3)c21 do in these assays?
pPAFAH inh: 37*; PAFAH2 FP inh: 2; PAFAH1B2 FP inh: -6; PAFAH1B3 inh: 4; HTRA1 inh: -19; DAGLB inh: -5; pPAFAH confirm: 25*

How did Cc1ccc(NC(=O)c2ccc(Nc3c([N+](=O)[O-])cc([N+](=O)[O-])cc3[N+](=O)[O-])cc2)cc1 do in these assays?
pPAFAH inh: 52*; PAFAH2 FP inh: 9; PAFAH1B2 FP inh: 14; PAFAH1B3 inh: 27*; HTRA1 inh: 21; DAGLB inh: 25; pPAFAH confirm: 51*

Results for N#CC(C#N)=C(N)/C(C#N)=C/c1cc(O)c(O)c(O)c1 ?
pPAFAH inh: 39*; PAFAH2 FP inh: 35*; PAFAH1B2 FP inh: 33*; PAFAH1B3 inh: 39*; HTRA1 inh: 19; DAGLB inh: 14; pPAFAH confirm: 60*

How did O=C(CCN1C(=O)/C(=C\c2ccco2)SC1=S)Nc1ccc(C(=O)O)c(O)c1 do in these assays?
pPAFAH inh: 49*; PAFAH2 FP inh: 16; PAFAH1B2 FP inh: 1; PAFAH1B3 inh: 11; HTRA1 inh: 4; DAGLB inh: 6; pPAFAH confirm: 15

What do the screens show for `O=C1C(=Cc2ccc(Br)o2)C(=O)c2ccccc21`?
pPAFAH inh: 50*; PAFAH2 FP inh: 71*; PAFAH1B2 FP inh: 9; PAFAH1B3 inh: 18; HTRA1 inh: 31; DAGLB inh: 3; pPAFAH confirm: 66*

What do the screens show for `Cc1cc(/C=C(\C#N)C(=O)NCC2CCCO2)c(C)n1-c1ccc(Cl)cc1` (stereo not given)?
pPAFAH inh: 67*; PAFAH2 FP inh: 4; PAFAH1B2 FP inh: 2; PAFAH1B3 inh: -8; HTRA1 inh: -15; DAGLB inh: -3; pPAFAH confirm: 69*

Results for CN(c1ccccc1)S(=O)(=O)c1cccc(C(=O)NCCc2ccc(O)c(O)c2)c1 ?
pPAFAH inh: 37*; PAFAH2 FP inh: 8; PAFAH1B2 FP inh: 1; PAFAH1B3 inh: 7; HTRA1 inh: 25; DAGLB inh: 2; pPAFAH confirm: 43*

Results for CNc1ccc(C(=O)OCC(=O)NC(=O)NC2CCCCC2)cc1[N+](=O)[O-] ?
pPAFAH inh: 4; PAFAH2 FP inh: 15; PAFAH1B2 FP inh: 7; PAFAH1B3 inh: 10; HTRA1 inh: 4; DAGLB inh: -1

Results for COCCCN1C(=O)C(CC(=O)NCc2cccc3ccccc23)CC(C(=O)N(C)C)=C1C (stereo not given) ?
HTRA1 inh: -3; DAGLB inh: 6

Results for COc1cc(OC)c(OC)cc1CN1CCN(Cc2ccco2)CC1 ?
pPAFAH inh: 5; PAFAH2 FP inh: 1; PAFAH1B2 FP inh: 3; PAFAH1B3 inh: -1; HTRA1 inh: 6; DAGLB inh: -1

What do the screens show for `CC(C)C(=O)NNC(=O)c1csc(-c2cccs2)n1`?
pPAFAH inh: -2; PAFAH2 FP inh: -6; PAFAH1B2 FP inh: -1; PAFAH1B3 inh: 1; HTRA1 inh: -3; DAGLB inh: -2

How did CCOC(=O)c1cc(-c2ccc(F)cc2)n(CCC(=O)NC2CCN(Cc3ccccc3)CC2)c1C do in these assays?
pPAFAH inh: 40*; PAFAH2 FP inh: 9; PAFAH1B2 FP inh: 0; PAFAH1B3 inh: -2; HTRA1 inh: -18; DAGLB inh: -4; pPAFAH confirm: 16

What do the screens show for `CCOc1cc(C(=O)N(C)CC(=O)Nc2cccc(F)c2)ccc1OCC(=O)N1CCOCC1`?
pPAFAH inh: 1; PAFAH2 FP inh: -3; PAFAH1B2 FP inh: 0; PAFAH1B3 inh: 5; HTRA1 inh: -2; DAGLB inh: 0

What do the screens show for `CCOC(=O)N1CCC(NC(=O)CC2C(=O)NCCN2Cc2ccccc2F)CC1` (stereo not given)?
pPAFAH inh: 49*; PAFAH2 FP inh: 4; PAFAH1B2 FP inh: 2; PAFAH1B3 inh: 9; HTRA1 inh: -1; DAGLB inh: 1; pPAFAH confirm: 6

Results for Cc1ccc(NS(=O)(=O)c2ccc3[nH]c(=O)oc3c2)cc1Cl ?
pPAFAH inh: 48*; PAFAH2 FP inh: 4; PAFAH1B2 FP inh: 10; PAFAH1B3 inh: 7; HTRA1 inh: -3; DAGLB inh: 1; pPAFAH confirm: 58*

How did O=C(COC(=O)c1ccccc1)Nc1ncc([N+](=O)[O-])s1 do in these assays?
pPAFAH inh: 56*; PAFAH2 FP inh: 57*; PAFAH1B2 FP inh: 18; PAFAH1B3 inh: 26*; HTRA1 inh: 11; DAGLB inh: 5; pPAFAH confirm: 38*

How did COc1ccc(C(=O)COC(=O)CN2C(=O)C3C4CCC(C4)C3C2=O)cc1 (stereo not given) do in these assays?
pPAFAH inh: 4; PAFAH2 FP inh: -5; PAFAH1B2 FP inh: 2; PAFAH1B3 inh: -3; HTRA1 inh: -3; DAGLB inh: -2

What do the screens show for `CC(C)N=C(N)N=C(N)Nc1ccc(Cl)cc1`?
pPAFAH inh: 5; PAFAH2 FP inh: -2; PAFAH1B2 FP inh: 0; PAFAH1B3 inh: 11; HTRA1 inh: 6; DAGLB inh: 3

Results for COc1ccc(C(=O)NNC(=S)NC(=O)c2ccc(F)cc2)cc1Br ?
pPAFAH inh: 5

What do the screens show for `Cc1ccc(C(c2c(C)n(C)n(-c3ccccc3)c2=O)c2c(C)n(C)n(-c3ccccc3)c2=O)s1`?
pPAFAH inh: 6; PAFAH2 FP inh: 23; PAFAH1B2 FP inh: 3; PAFAH1B3 inh: 7; HTRA1 inh: 36; DAGLB inh: 0

What do the screens show for `Cc1cccc(NS(=O)(=O)c2ccc3[nH]c(=O)oc3c2)c1C`?
pPAFAH inh: 68*; PAFAH2 FP inh: 3; PAFAH1B2 FP inh: -3; PAFAH1B3 inh: 12; HTRA1 inh: 2; DAGLB inh: 5; pPAFAH confirm: 70*
